Source: the supplement of paper PMC10849652
Of roughly 8,800 targets only a part is listed; those with a hit were picked by preference. About 0.5% of all pairs of compound and target were hits. Values without a mark were called inactive.

compound: O=C1NC(=O)C(c2cnc3ccccn23)=C1c1cn2c3c(cc(F)cc13)CN(C(=O)N1CCCCC1)CC2; test: log2 fold change, soluble protein after heating vs DMSO (PISA); higher = thermal stabilisation; K562 lysate, 10 uM; active = over 0.2 and 3.5 SD of the protein, either way, in both replicates (recomputed)
Summary of the method: (§1)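 Quantification was by TMTpro 16plex LC-MS/MS with equalised channel sums, applied to the supernatant after 21,000xg for 90 min. Samples were crude K562 extract at 1 mg/mL protein in PBS pH 7.4 with 1 mM MgCl2, treated with 10 μM compound for 30 min, heated for 3 min across 48°C-58°C, pooled and brought to 0.5% NP-40 at 4°C. Values are log-two fold changes in thermal stability relative to solvent controls, from duplicates.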

UniProt P0C2W1, sequence (P0C2W1 whole entry, looked up): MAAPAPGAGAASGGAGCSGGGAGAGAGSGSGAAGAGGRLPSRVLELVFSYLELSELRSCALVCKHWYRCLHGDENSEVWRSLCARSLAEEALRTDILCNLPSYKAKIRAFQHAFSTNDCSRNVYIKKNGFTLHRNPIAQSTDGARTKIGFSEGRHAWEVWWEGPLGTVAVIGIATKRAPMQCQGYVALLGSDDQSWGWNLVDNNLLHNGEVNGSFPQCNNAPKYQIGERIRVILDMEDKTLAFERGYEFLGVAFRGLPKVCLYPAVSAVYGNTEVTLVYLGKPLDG
UniProt Q14C86, sequence (Q14C86 whole entry, looked up): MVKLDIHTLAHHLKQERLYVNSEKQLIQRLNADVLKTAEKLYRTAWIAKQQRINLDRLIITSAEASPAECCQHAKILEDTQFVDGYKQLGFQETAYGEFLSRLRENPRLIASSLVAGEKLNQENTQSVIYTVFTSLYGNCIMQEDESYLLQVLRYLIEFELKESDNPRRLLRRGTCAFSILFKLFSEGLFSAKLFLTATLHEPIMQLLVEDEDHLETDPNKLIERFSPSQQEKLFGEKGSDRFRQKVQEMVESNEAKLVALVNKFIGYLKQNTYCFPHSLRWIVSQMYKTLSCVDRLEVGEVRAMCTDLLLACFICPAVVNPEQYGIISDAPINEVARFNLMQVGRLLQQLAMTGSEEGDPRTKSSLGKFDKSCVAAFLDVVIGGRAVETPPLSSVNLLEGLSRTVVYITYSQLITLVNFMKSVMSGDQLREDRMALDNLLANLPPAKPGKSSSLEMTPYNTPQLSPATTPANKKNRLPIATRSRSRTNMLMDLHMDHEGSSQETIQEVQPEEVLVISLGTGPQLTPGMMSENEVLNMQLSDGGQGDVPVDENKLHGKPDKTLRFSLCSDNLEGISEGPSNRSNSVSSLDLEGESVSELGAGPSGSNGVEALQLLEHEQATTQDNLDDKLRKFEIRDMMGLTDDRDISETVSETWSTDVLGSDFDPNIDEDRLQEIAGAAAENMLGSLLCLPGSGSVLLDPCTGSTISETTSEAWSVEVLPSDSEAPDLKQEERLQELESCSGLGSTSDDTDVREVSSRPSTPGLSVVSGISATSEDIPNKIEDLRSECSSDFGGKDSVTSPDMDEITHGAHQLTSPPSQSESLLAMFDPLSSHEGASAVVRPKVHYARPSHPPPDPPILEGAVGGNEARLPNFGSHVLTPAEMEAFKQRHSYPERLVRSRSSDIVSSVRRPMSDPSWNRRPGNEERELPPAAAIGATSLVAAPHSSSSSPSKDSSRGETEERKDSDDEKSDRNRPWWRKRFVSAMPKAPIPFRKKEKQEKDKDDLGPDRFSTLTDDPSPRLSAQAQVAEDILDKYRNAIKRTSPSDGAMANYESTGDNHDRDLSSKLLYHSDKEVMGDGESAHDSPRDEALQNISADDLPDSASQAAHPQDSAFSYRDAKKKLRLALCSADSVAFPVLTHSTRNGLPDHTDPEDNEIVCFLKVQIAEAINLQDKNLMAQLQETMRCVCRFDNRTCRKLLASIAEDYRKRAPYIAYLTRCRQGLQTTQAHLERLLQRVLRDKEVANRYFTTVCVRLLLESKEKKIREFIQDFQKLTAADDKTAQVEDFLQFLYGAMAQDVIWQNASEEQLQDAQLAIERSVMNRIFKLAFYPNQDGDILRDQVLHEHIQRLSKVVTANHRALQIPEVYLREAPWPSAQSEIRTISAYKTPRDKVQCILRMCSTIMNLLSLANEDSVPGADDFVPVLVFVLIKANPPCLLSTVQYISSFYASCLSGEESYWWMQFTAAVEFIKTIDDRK
UniProt Q56P03, sequence (Q56P03 whole entry, looked up): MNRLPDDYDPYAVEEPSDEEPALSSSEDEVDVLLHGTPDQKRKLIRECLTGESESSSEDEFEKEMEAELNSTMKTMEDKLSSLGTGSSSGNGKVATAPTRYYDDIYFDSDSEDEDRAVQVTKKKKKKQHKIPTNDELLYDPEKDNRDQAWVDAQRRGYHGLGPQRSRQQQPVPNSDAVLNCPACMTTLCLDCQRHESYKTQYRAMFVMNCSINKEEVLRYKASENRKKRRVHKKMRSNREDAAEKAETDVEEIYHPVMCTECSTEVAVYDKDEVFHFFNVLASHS
UniProt Q6PIJ6, sequence (Q6PIJ6 whole entry, looked up): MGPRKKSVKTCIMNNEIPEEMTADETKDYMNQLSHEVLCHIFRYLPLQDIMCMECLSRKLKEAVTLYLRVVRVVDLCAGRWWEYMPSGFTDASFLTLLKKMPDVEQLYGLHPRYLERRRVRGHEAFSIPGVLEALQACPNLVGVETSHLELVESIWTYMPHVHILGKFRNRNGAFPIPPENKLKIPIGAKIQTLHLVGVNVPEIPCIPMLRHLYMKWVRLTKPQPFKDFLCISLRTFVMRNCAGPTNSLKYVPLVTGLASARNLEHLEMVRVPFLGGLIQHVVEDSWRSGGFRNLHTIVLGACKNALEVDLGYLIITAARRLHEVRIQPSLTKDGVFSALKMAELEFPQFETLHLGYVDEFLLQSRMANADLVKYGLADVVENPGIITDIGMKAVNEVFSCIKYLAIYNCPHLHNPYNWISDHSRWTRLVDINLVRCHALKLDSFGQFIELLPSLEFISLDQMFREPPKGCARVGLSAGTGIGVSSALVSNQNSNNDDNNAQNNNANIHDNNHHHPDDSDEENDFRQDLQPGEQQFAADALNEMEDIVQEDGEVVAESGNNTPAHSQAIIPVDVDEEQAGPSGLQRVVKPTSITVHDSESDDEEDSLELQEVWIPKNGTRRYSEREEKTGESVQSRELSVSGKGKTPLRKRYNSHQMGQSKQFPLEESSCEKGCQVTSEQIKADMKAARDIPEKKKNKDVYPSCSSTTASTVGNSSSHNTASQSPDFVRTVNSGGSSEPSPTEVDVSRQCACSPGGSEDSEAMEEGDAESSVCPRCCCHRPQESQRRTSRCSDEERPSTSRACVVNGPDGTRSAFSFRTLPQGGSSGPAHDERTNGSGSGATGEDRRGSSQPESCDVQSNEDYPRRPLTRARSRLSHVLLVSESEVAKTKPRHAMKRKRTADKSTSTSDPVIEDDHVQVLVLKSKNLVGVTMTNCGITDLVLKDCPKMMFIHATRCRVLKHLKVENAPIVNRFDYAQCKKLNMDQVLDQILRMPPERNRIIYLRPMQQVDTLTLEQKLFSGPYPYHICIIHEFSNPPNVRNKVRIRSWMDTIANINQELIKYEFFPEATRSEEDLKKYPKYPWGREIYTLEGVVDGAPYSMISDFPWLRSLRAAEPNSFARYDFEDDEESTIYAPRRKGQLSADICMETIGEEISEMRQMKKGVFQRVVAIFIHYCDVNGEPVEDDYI
UniProt Q13409, sequence (Q13409 whole entry, looked up): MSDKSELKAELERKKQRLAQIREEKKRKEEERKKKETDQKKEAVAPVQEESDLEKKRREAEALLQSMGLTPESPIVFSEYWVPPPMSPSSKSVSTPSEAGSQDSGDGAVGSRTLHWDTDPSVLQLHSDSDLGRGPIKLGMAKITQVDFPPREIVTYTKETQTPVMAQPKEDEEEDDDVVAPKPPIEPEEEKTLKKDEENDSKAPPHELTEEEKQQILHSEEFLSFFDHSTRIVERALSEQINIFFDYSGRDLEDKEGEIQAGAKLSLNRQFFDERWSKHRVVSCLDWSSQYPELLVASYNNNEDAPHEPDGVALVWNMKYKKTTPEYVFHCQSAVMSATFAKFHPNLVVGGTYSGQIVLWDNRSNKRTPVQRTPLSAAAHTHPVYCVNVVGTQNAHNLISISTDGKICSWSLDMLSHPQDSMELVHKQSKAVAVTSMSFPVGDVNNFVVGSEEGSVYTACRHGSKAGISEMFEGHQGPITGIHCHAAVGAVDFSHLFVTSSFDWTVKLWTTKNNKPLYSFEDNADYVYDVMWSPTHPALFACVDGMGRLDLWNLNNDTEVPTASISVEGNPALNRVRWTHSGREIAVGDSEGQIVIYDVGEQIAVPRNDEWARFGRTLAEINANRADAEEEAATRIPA
UniProt Q96KP1, sequence (Q96KP1 whole entry, looked up): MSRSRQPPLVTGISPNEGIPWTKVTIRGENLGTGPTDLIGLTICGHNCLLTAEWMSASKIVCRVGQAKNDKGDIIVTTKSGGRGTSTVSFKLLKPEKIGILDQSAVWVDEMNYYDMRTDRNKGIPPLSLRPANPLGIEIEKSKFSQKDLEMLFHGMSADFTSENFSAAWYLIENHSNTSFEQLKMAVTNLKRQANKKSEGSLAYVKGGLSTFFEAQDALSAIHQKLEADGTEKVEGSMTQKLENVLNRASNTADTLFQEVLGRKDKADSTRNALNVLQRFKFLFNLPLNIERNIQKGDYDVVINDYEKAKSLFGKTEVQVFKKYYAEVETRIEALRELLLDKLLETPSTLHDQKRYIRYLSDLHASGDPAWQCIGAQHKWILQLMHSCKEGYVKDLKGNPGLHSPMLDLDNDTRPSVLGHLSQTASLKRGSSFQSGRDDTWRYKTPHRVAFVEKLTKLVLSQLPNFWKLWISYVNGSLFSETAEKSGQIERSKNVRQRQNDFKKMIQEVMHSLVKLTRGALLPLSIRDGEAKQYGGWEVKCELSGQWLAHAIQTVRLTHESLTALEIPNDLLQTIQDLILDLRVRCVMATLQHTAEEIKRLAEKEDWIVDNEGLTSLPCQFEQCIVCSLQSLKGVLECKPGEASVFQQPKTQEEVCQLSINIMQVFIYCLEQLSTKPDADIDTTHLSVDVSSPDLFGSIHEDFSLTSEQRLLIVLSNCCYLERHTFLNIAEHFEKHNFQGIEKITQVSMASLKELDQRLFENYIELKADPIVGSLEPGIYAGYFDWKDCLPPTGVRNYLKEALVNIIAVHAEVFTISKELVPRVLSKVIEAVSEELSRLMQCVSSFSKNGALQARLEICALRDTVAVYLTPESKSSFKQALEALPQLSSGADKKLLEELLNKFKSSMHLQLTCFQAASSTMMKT
UniProt P62942, sequence (P62942 whole entry, looked up): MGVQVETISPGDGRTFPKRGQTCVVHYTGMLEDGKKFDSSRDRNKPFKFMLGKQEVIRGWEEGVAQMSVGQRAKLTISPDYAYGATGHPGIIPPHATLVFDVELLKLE
UniProt P41567, sequence (P41567 whole entry, looked up): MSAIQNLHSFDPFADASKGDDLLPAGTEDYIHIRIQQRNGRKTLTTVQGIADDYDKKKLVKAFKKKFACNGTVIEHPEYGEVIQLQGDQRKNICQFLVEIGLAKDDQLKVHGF

How did the log2 fold change turn out when EIF1 (UniProt P41567) was run?
Its log2 fold change is 0.036.

With EEF1AKNMT (UniProt Q8N6R0) as the target, how does the log2 fold change read?
The log2 fold change was -0.005.

With ECI2 (UniProt O75521) as the target, how does the log2 fold change read?
The log2 fold change was 0.284 (active).

How did the log2 fold change turn out when FBLL1 (UniProt A6NHQ2) was run?
Its log2 fold change is -0.017.

For FUBP3 (UniProt Q96I24), which log2 fold change is on record?
Its log2 fold change is 0.047.

How did the log2 fold change turn out when DYRK1A (UniProt Q13627) was run?
The log2 fold change was 0.01.

With DYNC1I2 isoform 5 (UniProt Q13409) as the target, how does the log2 fold change read?
Its log2 fold change is -0.005.

For FARSA (UniProt Q9Y285), which log2 fold change is on record?
Its log2 fold change is -0.006.

For EIF2B3 (UniProt Q9NR50), which log2 fold change is on record?
Its log2 fold change is 0.009.

Which log2 fold change does the source give for FAM118A (UniProt Q9NWS6) here?
Its log2 fold change is -0.003.

FBXO38 (UniProt Q6PIJ6) was tested. Which log2 fold change did it give?
The log2 fold change was -0.159.

How did the log2 fold change turn out when EAPP (UniProt Q56P03) was run?
Its log2 fold change is 0.024.

ERI1 (UniProt Q8IV48) was tested. Which log2 fold change did it give?
Its log2 fold change is -0.017.

For EP400 isoform 5 (UniProt Q96L91), which log2 fold change is on record?
Its log2 fold change is -0.025.

For FBXO45 (UniProt P0C2W1), which log2 fold change is on record?
Its log2 fold change is 0.021.

For ERLIN1 (UniProt O75477), which log2 fold change is on record?
The log2 fold change was 0.03.

How did the log2 fold change turn out when ERAL1 (UniProt O75616) was run?
The log2 fold change was -0.044.

FOXK1 (UniProt P85037) was tested. Which log2 fold change did it give?
Its log2 fold change is -0.048.

EEF1A1, A0A087WVQ9 was tested. Which log2 fold change did it give?
The log2 fold change was -0.022.

How did the log2 fold change turn out when GAA (UniProt P10253) was run?
Its log2 fold change is -0.056.

EBP (UniProt Q15125) was tested. Which log2 fold change did it give?
Its log2 fold change is 0.097.

With FKBP1A (UniProt P62942) as the target, how does the log2 fold change read?
Its log2 fold change is 0.068.

For ETHE1 (UniProt O95571), which log2 fold change is on record?
Its log2 fold change is 0.

How did the log2 fold change turn out when EXOC2 (UniProt Q96KP1) was run?
Its log2 fold change is 0.022.

GART (UniProt P22102) was tested. Which log2 fold change did it give?
The log2 fold change was 0.003.

Which log2 fold change does the source give for FOXJ3 (UniProt Q9UPW0) here?
The log2 fold change was 0.019.

EGLN1 (UniProt Q9GZT9) was tested. Which log2 fold change did it give?
Its log2 fold change is -0.024.

With FHOD1 (UniProt Q9Y613) as the target, how does the log2 fold change read?
Its log2 fold change is -0.02.

With FAM111A (UniProt Q96PZ2) as the target, how does the log2 fold change read?
Its log2 fold change is 0.048.

Which log2 fold change does the source give for GAPVD1 isoform 6 (UniProt Q14C86) here?
Its log2 fold change is -0.001.

With FYB1 isoform 3 (UniProt O15117) as the target, how does the log2 fold change read?
The log2 fold change was 0.

Which log2 fold change does the source give for ELAVL4 (UniProt P26378) here?
The log2 fold change was 0.004.

With FMNL1 isoform 3 (UniProt O95466) as the target, how does the log2 fold change read?
Its log2 fold change is 0.071.

With EIF2AK2 (UniProt P19525) as the target, how does the log2 fold change read?
Its log2 fold change is -0.017.

How did the log2 fold change turn out when EHD2 (UniProt Q9NZN4) was run?
Its log2 fold change is 0.018.

How did the log2 fold change turn out when EXOC3 (UniProt O60645) was run?
Its log2 fold change is 0.002.

compound: c1cn2cc(-c3ccc4cn[nH]c4c3)nc(Nc3ccc(N4CCOCC4)cc3)c2n1 [entospletinib]; test: as above
Summary of the method: as §1

With EIF1 (UniProt P41567) as the target, how does the log2 fold change read?
Its log2 fold change is 0.028.

For EEF1AKNMT (UniProt Q8N6R0), which log2 fold change is on record?
The log2 fold change was 0.026.

How did the log2 fold change turn out when ECI2 (UniProt O75521) was run?
Its log2 fold change is -0.033.

How did the log2 fold change turn out when FBLL1 (UniProt A6NHQ2) was run?
The log2 fold change was -0.014.

For FUBP3 (UniProt Q96I24), which log2 fold change is on record?
The log2 fold change was -0.065.

For DYRK1A (UniProt Q13627), which log2 fold change is on record?
The log2 fold change was 0.005.

DYNC1I2 isoform 5 (UniProt Q13409) was tested. Which log2 fold change did it give?
The log2 fold change was -0.007.

With FARSA (UniProt Q9Y285) as the target, how does the log2 fold change read?
Its log2 fold change is 0.003.

With EIF2B3 (UniProt Q9NR50) as the target, how does the log2 fold change read?
The log2 fold change was -0.004.

For FAM118A (UniProt Q9NWS6), which log2 fold change is on record?
Its log2 fold change is -0.014.

For FBXO38 (UniProt Q6PIJ6), which log2 fold change is on record?
Its log2 fold change is -0.173.

For EAPP (UniProt Q56P03), which log2 fold change is on record?
The log2 fold change was 0.024.

How did the log2 fold change turn out when ERI1 (UniProt Q8IV48) was run?
Its log2 fold change is 0.041.

Which log2 fold change does the source give for EP400 isoform 5 (UniProt Q96L91) here?
Its log2 fold change is -0.021.

FBXO45 (UniProt P0C2W1) was tested. Which log2 fold change did it give?
Its log2 fold change is -0.05.

For ERLIN1 (UniProt O75477), which log2 fold change is on record?
Its log2 fold change is 0.023.

How did the log2 fold change turn out when ERAL1 (UniProt O75616) was run?
The log2 fold change was -0.083.

With FOXK1 (UniProt P85037) as the target, how does the log2 fold change read?
Its log2 fold change is 0.038.

Which log2 fold change does the source give for EEF1A1, A0A087WVQ9 here?
The log2 fold change was 0.015.

For GAA (UniProt P10253), which log2 fold change is on record?
The log2 fold change was 0.068.

Which log2 fold change does the source give for EBP (UniProt Q15125) here?
Its log2 fold change is 0.013.

For FKBP1A (UniProt P62942), which log2 fold change is on record?
Its log2 fold change is 0.049.

For ETHE1 (UniProt O95571), which log2 fold change is on record?
The log2 fold change was -0.02.

Which log2 fold change does the source give for EXOC2 (UniProt Q96KP1) here?
Its log2 fold change is 0.024.

For GART (UniProt P22102), which log2 fold change is on record?
Its log2 fold change is 0.012.

For FOXJ3 (UniProt Q9UPW0), which log2 fold change is on record?
The log2 fold change was 0.022.

With EGLN1 (UniProt Q9GZT9) as the target, how does the log2 fold change read?
The log2 fold change was -0.009.

Which log2 fold change does the source give for FHOD1 (UniProt Q9Y613) here?
Its log2 fold change is -0.002.

How did the log2 fold change turn out when FAM111A (UniProt Q96PZ2) was run?
Its log2 fold change is 0.044.

GAPVD1 isoform 6 (UniProt Q14C86) was tested. Which log2 fold change did it give?
Its log2 fold change is -0.002.

How did the log2 fold change turn out when FYB1 isoform 3 (UniProt O15117) was run?
The log2 fold change was -0.006.

ELAVL4 (UniProt P26378) was tested. Which log2 fold change did it give?
Its log2 fold change is -0.067.

FMNL1 isoform 3 (UniProt O95466) was tested. Which log2 fold change did it give?
The log2 fold change was -0.066.

With EIF2AK2 (UniProt P19525) as the target, how does the log2 fold change read?
The log2 fold change was 0.068.

How did the log2 fold change turn out when EHD2 (UniProt Q9NZN4) was run?
The log2 fold change was 0.032.

EXOC3 (UniProt O60645) was tested. Which log2 fold change did it give?
The log2 fold change was -0.026.
